{
  "source": "paper PMC4552634",
  "about": "“A New Set of Chemical Starting Points with Plasmodium falciparum Transmission-Blocking Potential for Antimalarial Drug Discovery” (PLoS ONE, 2015)",
  "note": "Among all 13,000 compounds or so, about 3,200 (25%) showed an effect of 50% or more. Some of the results follow.",
  "data": [
    {"test_system": "P. falciparum stage V gametocytes", "parameters": "BacTiter-Glo ATP luminescence viability of purified stage V gametocytes in 384-well plates, per cent inhibition versus DMSO", "details": "48 h, 5 µM; inhibitor", "units": {"% Inhibition": "%"}, "values": [
      {"smiles": "Cc1cc(N[C@@H](Cc2ccccc2)C(=O)NCc2cccc(F)c2)nc(NCCOc2ccccc2)n1", "note": "[TCMDC-134756]", "% Inhibition": 40.03},
      {"smiles": "Cn1nc(-c2cccc(CNCc3ccccc3)c2)c2cnc(NC3CCCC3)nc21", "note": "[TCMDC-134839]", "% Inhibition": -3.994},
      {"smiles": "Cc1cccn2c(=O)c3cc(C(=O)NCCc4ccccc4)c(=N)n(CCCOC(C)C)c3nc12", "note": "[TCMDC-125410]", "% Inhibition": 68.18},
      {"smiles": "COc1cc(NC(=O)N2CCOC(CCN3CCC4(CCc5ccccc54)CC3)(c3ccc(Cl)c(Cl)c3)C2)cc(OC)c1OC", "note": "(stereo not shown) [TCMDC-135346]", "% Inhibition": -4.106},
      {"smiles": "O=S(=O)(c1cc2ccccc2s1)N(CCC(O)(C(F)(F)F)C(F)(F)F)Cc1cccc(O)c1", "note": "[TCMDC-133477]", "% Inhibition": 95.75},
      {"smiles": "COc1ccccc1CNC(=O)c1cc(C2CC2)nc2c1cnn2C(C)C", "note": "[TCMDC-125250]", "% Inhibition": 49.1},
      {"smiles": "COc1ccc(C2CC(c3cccs3)=NN2C(=O)c2ccco2)cc1OC", "note": "(stereo not drawn) [TCMDC-123796]", "% Inhibition": 12.69},
      {"smiles": "Cc1cc(N[C@@H](Cc2ccccc2)C(=O)NCc2cccs2)nc(Nc2ccccc2)n1", "note": "[TCMDC-134734]", "% Inhibition": -21.51},
      {"smiles": "COc1ccc(-c2ccc(NC(=O)c3cccc(C#N)c3)cc2)cc1CN1CCC(O)CC1", "note": "[TCMDC-132534]", "% Inhibition": -38.76},
      {"smiles": "CCOc1ccc(-c2nc(NC(=O)COc3ccc(OC)cc3)sc2C)cc1", "note": "[TCMDC-124329]", "% Inhibition": 36.75},
      {"smiles": "Oc1cc(Nc2ccnc3cc(-c4cccc(CN5CCCCC5)c4)ccc23)c(F)cc1Cl", "note": "[TCMDC-138433]", "% Inhibition": 38.27},
      {"smiles": "NC(=O)C1CCN(Cc2ccc(-c3ccc(-c4nc5cc(C(F)(F)F)ccc5[nH]4)cc3)cc2)CC1.O=C(O)C(F)(F)F", "note": "[TCMDC-132692]", "% Inhibition": -81.89},
      {"smiles": "O=C(Nc1ccc(-c2cccc(-c3nc4ccc(F)cc4[nH]3)c2)cc1)Nc1ccsc1", "note": "[TCMDC-133218]", "% Inhibition": -7.279},
      {"smiles": "Cc1ccc(-c2cc(C(=O)Nc3ccc(S(=O)(=O)N4CCCCC4)cc3)[nH]n2)c(O)c1", "note": "[TCMDC-124305]", "% Inhibition": -41.04},
      {"smiles": "CCCCCCn1c2c(c(=N)c3c1CCC3)CCC2", "note": "[TCMDC-125620]", "% Inhibition": 20.05},
      {"smiles": "O=C(/C=C/c1cccs1)NCC(NCCCNc1cc(=O)c2ccccc2[nH]1)c1cc(Br)cc(Br)c1", "note": "(stereo not shown) [TCMDC-140318]", "% Inhibition": -18.64},
      {"smiles": "CC(=O)Nc1ccc(C(=O)Nc2ccc(-c3cccc(-c4nc5ccccc5[nH]4)c3)cc2)cn1", "note": "[TCMDC-136819]", "% Inhibition": -15.84},
      {"smiles": "c1csc(-c2nc(NCC3CCCO3)ncc2-c2ccsc2)n1", "note": "(stereo not drawn) [TCMDC-125365]", "% Inhibition": 7.159},
      {"smiles": "COc1ccc(Nc2nccc(N3CCC(NC(=O)c4cccc(NC(C)=O)c4)C3)n2)cc1", "note": "(stereo not shown) [TCMDC-133611]", "% Inhibition": -20.16},
      {"smiles": "CN(C)c1ccc(-c2nnc(Sc3ccc(C#N)c([N+](=O)[O-])c3)n2Cc2ccco2)cc1", "note": "[TCMDC-135611]", "% Inhibition": 2.069},
      {"smiles": "O=c1cnc2ccc(F)cc2n1CCN1CCC(NCc2cc(-c3ccccc3)cs2)CC1", "note": "[TCMDC-135134]", "% Inhibition": -21.73},
      {"smiles": "CN1CCN(S(=O)(=O)c2ccc3nccc(Nc4ccc(Oc5ccccc5)cc4)c3c2)CC1", "note": "[TCMDC-138691]", "% Inhibition": -22.54},
      {"smiles": "CC(C)CNCc1cccc(-c2cccc(CN(CCCN3CCN(C)CC3)C(=O)Nc3ccccc3)c2)c1", "note": "[TCMDC-140593]", "% Inhibition": 80.6},
      {"smiles": "COc1ccc2ccccc2c1CCCCN1CCN(CC(c2ccc(F)cc2)N2CCC2)CC1", "note": "(stereo not shown) [TCMDC-135867]", "% Inhibition": 60.92},
      {"smiles": "FC(F)(F)c1cccc(CNCC2CCN(Cc3ccc4c(c3)OCO4)CC2)c1", "note": "[TCMDC-141673]", "% Inhibition": 2.788},
      {"smiles": "CN1CCN(c2nsc3ccc(-c4ccc(NC(=O)Nc5cc(C(F)(F)F)ccc5F)cc4)cc23)CC1", "note": "[TCMDC-133435]", "% Inhibition": 89.92},
      {"smiles": "COCCn1c(C)nc2ccccc2c1=O", "note": "[TCMDC-124916]", "% Inhibition": -2.427},
      {"smiles": "COc1ccc(CCNCCCCCCNCCc2cccc([N+](=O)[O-])c2)cc1OC", "note": "[TCMDC-131262]", "% Inhibition": 82.84},
      {"smiles": "COc1ccc2ncc(F)c(CCN3CCC(NCc4ccc5c(c4)CCO5)CC3)c2n1", "note": "[TCMDC-135491]", "% Inhibition": 11.83},
      {"smiles": "OC(CNCc1ccccc1OCc1ccccc1)c1cc(C(F)(F)F)cc(C(F)(F)F)c1", "note": "(stereo not shown) [TCMDC-140300]", "% Inhibition": -49.16},
      {"smiles": "CCN(CC)CCOc1ccc(C(O)(C#CC(O)(c2ccc(C)cc2)c2ccc(OCCN(CC)CC)cc2)c2ccc(C)cc2)cc1", "note": "(stereo not drawn) [TCMDC-137198]", "% Inhibition": 113},
      {"smiles": "c1ccc2c(C3CCN(CCCCOc4ccc5c(c4)CCN(C4CCC4)CC5)CC3)c[nH]c2c1", "note": "[TCMDC-136242]", "% Inhibition": 103},
      {"smiles": "COc1ccc2c(c1)c(C1CCN(CCCCNC(=O)c3ccc(-c4ccc(C(F)(F)F)cc4)cc3)CC1)cn2C(C)C", "note": "[TCMDC-138801]", "% Inhibition": 16.06},
      {"smiles": "Cc1ccc(NC(=O)NC2CCN(CCCCCNC(=O)/C=C/c3ccc(Cl)c(Cl)c3)CC2)cc1", "note": "[TCMDC-135703]", "% Inhibition": -0.844},
      {"smiles": "CCN(CC)CC(O)Cc1c2ccc([N+](=O)[O-])cc2nc2cc(OC)c(OC)cc12", "note": "(stereo not shown) [TCMDC-138126]", "% Inhibition": 37.45},
      {"smiles": "O=C(/C=C/c1ccc(Cl)c(Cl)c1)NCCCCCN1CCC(c2cn[nH]c2-c2ccccc2)CC1", "note": "[TCMDC-139493]", "% Inhibition": -12.94},
      {"smiles": "CN1CCC(C(=O)N(Cc2ccc(-c3ccc(CNCCc4ccccc4)cn3)cc2)Cc2cccc(F)c2)CC1", "note": "[TCMDC-141553]", "% Inhibition": 18.34},
      {"smiles": "O=C(Nc1cncc(NC(=O)c2ccc(Cl)c(Cl)c2)c1)c1ccc(Cl)c(Cl)c1", "note": "[TCMDC-134576]", "% Inhibition": -22.28},
      {"smiles": "COc1ccc(CN2CCC(NCc3cccc([N+](=O)[O-])c3)CC2)cc1", "note": "[TCMDC-141201]", "% Inhibition": 64.68},
      {"smiles": "CCOc1cc(C(=O)NCCN2CCCCC2)ccc1-c1nc2ccc(Cl)cc2[nH]1", "note": "[TCMDC-140913]", "% Inhibition": 5.667},
      {"smiles": "CCc1sc(N2CCN(C)CC2)nc1C(=O)NCCc1ccc(Cl)c(Cl)c1", "note": "[TCMDC-134296]", "% Inhibition": 25.24},
      {"smiles": "c1cc(CNC2Cc3ccccc3C2)cc(-c2cnc(N3CCNCC3)nc2)c1", "note": "[TCMDC-133140]", "% Inhibition": 110.7},
      {"smiles": "CC(=O)Nc1ccc2[nH]cc(C3CCN(CCC4CCN(C(=O)/C=C/c5ccc(Cl)c(Cl)c5)CC4)CC3)c2c1", "note": "[TCMDC-139854]", "% Inhibition": 30.15}
    ]}
  ]
}
